{"source": "PubChem BioAssay AID431", "about": "(Sanford-Burnham Center for Chemical Genomics, 2006)", "note": "Among all 63,000 compounds or so, about 1,100 (1.7%) were called active. The sample as a whole holds a higher share of actives than the screen did. Potency and affinity values are given separately. Values without a mark were called inactive.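 The calls were made as follows: active = compounds whose percent cytotoxicity in the single-dose primary screen, scaled between solvent and toxic-drug controls, exceeds 50; inactive = the rest.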", "data": [{"assay": "cytotoxicity in KRAS-transformed pancreatic duct cells, primary screen, cell-based, fluorescence, HTS (AID 431);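 also: 0% = DMSO solvent wells and 100% = doxorubicin-treated wells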", "settings": "HPDE-C7K KRASV12 cells, Alamar Blue viability, 48 h; at 10 µM; hits give high values", "values": [{"compound": "CN1CCN(Cc2ccc(OCc3ccccc3)cc2)CC1", "cytotoxicity": "33.9%"}, {"compound": "CC(C)CC(=O)Nc1ncnc2c1C(=O)CC(C)(C)C2", "cytotoxicity": "-2.6%"}, {"compound": "COCCn1c(=N)c(C(=O)NCCc2ccccc2)cc2c(=O)n3cccc(C)c3nc21", "cytotoxicity": "-1.7%"}, {"compound": "COc1cccc2c1C(=O)c1c(O)c3c(c(O)c1C2=O)C[C@@](O)(C(C)=O)C[C@@H]3O[C@H]1C[C@H](N)[C@H](O)[C@H](C)O1", "cytotoxicity": "106% (active)"}, {"compound": "Cc1ccc(C)c(NC(=O)c2nnn(Cc3ccccc3C)c2N)c1", "cytotoxicity": "-4.9%"}, {"compound": "CC(=O)N1CCN(c2ccc(Nc3ncnc4c3oc3ccccc34)cc2)CC1", "cytotoxicity": "19.3%"}, {"compound": "COc1cccc(/C=N/n2c(CO)nc3ccccc32)c1OC", "cytotoxicity": "-4.1%"}, {"compound": "CCOC(=O)c1[nH]c2ccc(C)cc2c1N=C(C)N(C)C", "cytotoxicity": "70% (active)"}, {"compound": "CCc1nc2sc3c(c2c(=O)n1N)CCC3", "cytotoxicity": "-6.1%"}, {"compound": "COC(=O)C(NC(C)=O)(Nc1ccccc1)C(=O)OC", "cytotoxicity": "27.5%"}, {"compound": "Cc1nc(SCc2cccc(F)c2)[nH]c(=O)c1C#N", "cytotoxicity": "-15.2%"}, {"compound": "O=C(NCc1ccco1)c1cccc(NC(=O)c2ccccc2)c1", "cytotoxicity": "33.2%"}, {"compound": "CC1(C)CC(=O)c2cc(C(=O)N3CCN(CCO)CC3)c(=O)n(-c3ccc(Cl)cc3)c2C1", "cytotoxicity": "-8.4%"}, {"compound": "COc1ccc(NC(=O)C2CCCN2C(=O)NCc2ccccc2)c(OC)c1", "note": "(stereo not given)", "cytotoxicity": "-13.7%"}, {"compound": "CCOc1ccccc1NC(=O)Cn1nnc(C(=O)NCc2ccco2)c1N", "cytotoxicity": "55.3% (active)"}, {"compound": "CCCCOC(=O)Cn1c(=O)oc2ccc(C)cc21", "cytotoxicity": "5.8%"}, {"compound": "CN(C)S(=O)(=O)c1ccc(-c2ccccc2)cc1", "cytotoxicity": "-6.1%"}, {"compound": "CC(C)(C)C1CCc2onc(C(=O)NCc3ccc(F)cc3)c2C1", "note": "(stereo not given)", "cytotoxicity": "-7%"}, {"compound": "CCCN(CCC)S(=O)(=O)c1ccc(C(=O)Nc2nnc(-c3cc(OC)cc(OC)c3)o2)cc1", "cytotoxicity": "52.7% (active)"}, {"compound": "N[C@@H](Cc1ccc(O)c(I)c1)C(=O)O", "cytotoxicity": "-4.9%"}, {"compound": "O=C(Cc1cccs1)NCc1ccco1", "cytotoxicity": "6.7%"}, {"compound": "N#CC1=C(N)SC(N)=C(C#N)C1c1ccnc2ccccc12", "cytotoxicity": "-13.5%"}, {"compound": "CCCc1ccc(OCC(=O)O)cc1", "cytotoxicity": "2.3%"}, {"compound": "CCCC(=O)N1CCN(S(=O)(=O)c2cc(Cl)ccc2OC)CC1", "cytotoxicity": "-3.6%"}, {"compound": "COCCCN1C(=O)c2[nH]nc(-c3ccccc3O)c2C1c1cccc(Cl)c1", "note": "(stereo not given)", "cytotoxicity": "18.6%"}, {"compound": "COc1cccc(-c2nnc(NC(=O)c3ccc(S(=O)(=O)N4CCOCC4)cc3)o2)c1", "cytotoxicity": "1%"}, {"compound": "Cc1csc(NC(=O)CSc2ncnc3c2cnn3-c2ccccc2Cl)n1", "cytotoxicity": "31.8%"}, {"compound": "Cc1c(-c2ccccc2)nc(N)c(C#N)c1-c1ccco1", "cytotoxicity": "-7.4%"}, {"compound": "Cc1cc(N2C(=O)C(=O)/C(=C(/O)c3ccc(Cl)cc3)C2c2cccc(Br)c2)no1", "note": "(stereo not given)", "cytotoxicity": "60.6% (active)"}, {"compound": "C/C=C/c1ccc(OC)c(OC(C)=O)c1", "cytotoxicity": "1.5%"}, {"compound": "CCN1C(=O)c2cccc3c(NC(=O)c4ccc(S(=O)(=O)N(C)C)cc4)ccc1c23", "cytotoxicity": "0%"}, {"compound": "COc1ccc(N/C=C(\\C#N)c2nc3ccccc3n2C)c(OC)c1", "cytotoxicity": "44.3%"}, {"compound": "CCCCOCCCNC(=O)COc1ccccc1", "cytotoxicity": "-4%"}, {"compound": "Cc1ccc(-c2nnc(N3CCN(S(C)(=O)=O)CC3)c3ccccc23)cc1", "cytotoxicity": "-3.8%"}, {"compound": "Cc1cc(N2CCN(C(=O)c3ccco3)CC2)n2nc(-c3cccc(Cl)c3)cc2n1", "cytotoxicity": "2%"}, {"compound": "CCOC(=O)c1[nH]c(C)c(C(=O)Nc2ccc(C)c(F)c2)c1C", "cytotoxicity": "0.8%"}, {"compound": "Cc1nc(NC(=O)c2ccco2)sc1C(=O)Nc1ccc(Br)cc1", "cytotoxicity": "84% (active)"}, {"compound": "CCCCNC(=O)c1sc(=S)n2c1[nH]c(=O)c1ccccc12", "cytotoxicity": "62.6% (active)"}, {"compound": "COc1cc(Cl)c(S(=O)(=O)n2cnc(C)c2)cc1Cl", "cytotoxicity": "4.1%"}, {"compound": "Cn1c(=O)n(CC(=O)OCc2ccccc2)c(=O)c2c1nc1n2CCCN1C1CCCCC1", "cytotoxicity": "0.1%"}, {"compound": "CC(C)c1nc2sc3c(NCc4ccco4)ncnc3c2c2c1COC(C)(C)C2", "cytotoxicity": "-13.3%"}, {"compound": "CC(C)c1c(O)nc(SCc2ccccc2)[nH]c1=O", "cytotoxicity": "-18%"}, {"compound": "NC(=O)CSc1nnc(CNc2ccc(F)cc2)n1CC1CCCO1", "note": "(stereo not given)", "cytotoxicity": "-7.7%"}, {"compound": "Cc1nnc(SCC(=O)NCc2cccs2)n1-c1ccccc1", "cytotoxicity": "-5.1%"}, {"compound": "Cc1ccc(NC(=O)CCn2c(=O)oc3ccccc32)c(C)c1", "cytotoxicity": "-9.2%"}, {"compound": "CCOC(=O)C1CCCN(C(=O)c2ccc(CS(=O)(=O)Cc3ccccc3C)o2)C1", "note": "(stereo not given)", "cytotoxicity": "16.4%"}, {"compound": "C=CCn1c(COc2ccccc2)nnc1SCC(=O)C(C)(C)C", "cytotoxicity": "8.4%"}, {"compound": "Nc1nncn1C(=O)c1cccs1", "cytotoxicity": "9.5%"}, {"compound": "O=C(O)C1C2C=CC3(CN(Cc4ccccn4)C(=O)C13)O2", "note": "(stereo not given)", "cytotoxicity": "76.1% (active)"}, {"compound": "Cc1ccc(S(=O)(=O)c2cc3c(=O)n4ccccc4nc3n(Cc3ccco3)c2=N)cc1", "cytotoxicity": "30.2%"}, {"compound": "CN1C(=O)NC(NC(=O)c2cccs2)(C(F)(F)F)C1=O", "note": "(stereo not given)", "cytotoxicity": "-12.1%"}, {"compound": "Cc1ccc(Nc2nc(C)c(CCC(C)C)c(=O)[nH]2)cc1", "cytotoxicity": "1.8%"}, {"compound": "O=C(Nc1ccc(N2CCN(c3ccc(O)cc3)CC2)cc1)Oc1ccccc1", "cytotoxicity": "65.7% (active)"}, {"compound": "CCOC(=O)c1sc2nc(NC(=O)C3CC3)sc2c1C", "cytotoxicity": "4.4%"}, {"compound": "O=C(Nc1nc2c(s1)CCCC2)c1cc2n(n1)C(C(F)(F)F)CC(C1CC1)N2", "note": "(stereo not given)", "cytotoxicity": "52.5% (active)"}, {"compound": "COc1cc(SC)ccc1C(=O)Nc1ccccc1C#N", "cytotoxicity": "28.3%"}, {"compound": "O=c1[nH]c(NCCCO)nc2c1C1(CCCC1)Cc1ccccc1-2", "cytotoxicity": "26.4%"}, {"compound": "CCOC(=O)C1=C(CSc2nc(C)cc(C)c2C#N)OC(N)=C(C#N)C1c1cccs1", "note": "(stereo not given)", "cytotoxicity": "-2.2%"}, {"compound": "Cc1nc(-c2ccccc2)cc(=O)[nH]1", "cytotoxicity": "6.9%"}, {"compound": "O=C(O)COc1ccc(C(=O)Cc2ccc3c(c2)OCCCO3)c(O)c1", "cytotoxicity": "-4.8%"}, {"compound": "CCn1c(=O)c(C(=O)NCCNCCO)c(O)c2ccccc21", "cytotoxicity": "13.9%"}, {"compound": "Cc1ccc2c(c1)c1c3n2CC(=C2C(=O)OC(C)(C)OC2=O)NC3CCC1", "note": "(stereo not given)", "cytotoxicity": "33.1%"}, {"compound": "C=CCOC(=O)C1=C(C)NC(SCC(=O)N(CC)CC)=C(C#N)C1c1ccco1", "note": "(stereo not given)", "cytotoxicity": "-4.1%"}, {"compound": "Cc1ccccc1-c1cc(-c2ccccc2O)n[nH]1", "cytotoxicity": "44%"}, {"compound": "CCOC(=O)N1CCC(NC(=O)c2cc(S(=O)(=O)N3CCC4(CC3)OCCO4)ccc2F)CC1", "cytotoxicity": "-4.2%"}, {"compound": "COc1ccc(OC)c(S(=O)(=O)n2nc(-c3ccccc3)cc2N)c1", "cytotoxicity": "-10.9%"}, {"compound": "COc1ccc(N=c2oc3cc(O)ccc3cc2C(=O)NCC2CCCO2)c(OC)c1", "note": "(stereo not given)", "cytotoxicity": "53.8% (active)"}, {"compound": "Cn1c(N2CCN(c3ccccn3)CC2)nc2c1c(=O)n(Cc1ccccc1Cl)c(=O)n2C", "cytotoxicity": "3.4%"}, {"compound": "O=C(CSc1nnc(-c2ccccn2)n1Cc1ccccc1)N1CCCC1", "cytotoxicity": "-3%"}, {"compound": "COc1cc(NC(=O)Nc2cccc(Cl)c2)c(OC)cc1NC(=O)CN1CCCCC1", "cytotoxicity": "89.7% (active)"}, {"compound": "O=C1NC(c2ccncc2)Nc2ccccc21", "note": "(stereo not given)", "cytotoxicity": "-12.1%"}, {"compound": "COc1cccc(C2=Nn3c(nnc3-c3ccccc3O)SC2)c1", "cytotoxicity": "-11.6%"}, {"compound": "CN(Cc1cc2ccccc2[nH]c1=O)S(=O)(=O)c1ccccc1", "cytotoxicity": "-6.2%"}, {"compound": "Cc1cc(C)n(CC(O)COCc2ccco2)n1", "note": "(stereo not given)", "cytotoxicity": "-7.5%"}, {"compound": "CCOc1ccc(-c2cc(C(=O)N3CCN(C)CC3)c3ccccc3n2)cc1", "cytotoxicity": "-12.4%"}, {"compound": "COc1ccc(CCCc2nnc(SCC(=O)Nc3nccs3)n2C)cc1C", "cytotoxicity": "-0.1%"}, {"compound": "CC(=O)N1CC2(C)CN(C(C)=O)CC(C)(C1)C2O", "note": "(stereo not given)", "cytotoxicity": "1.7%"}, {"compound": "COc1cc(C(=O)Nc2ccccn2)cc(OC)c1OC", "cytotoxicity": "21.5%"}, {"compound": "N#CC1=C(N)SC(N)=C(C#N)C1CCC1CCCCC1", "cytotoxicity": "35.2%"}, {"compound": "N#CCCC12CCCCC1=Nc1ccccc12", "note": "(stereo not given)", "cytotoxicity": "-11.5%"}, {"compound": "COCCN(CC(=O)NCc1ccccc1)C(=O)CCC(=O)Nc1ccccn1", "cytotoxicity": "4.7%"}, {"compound": "Cc1ccc2c(c1)c1ncnc(N3CCN(c4ccccc4)CC3)c1n2C", "cytotoxicity": "9.4%"}, {"compound": "Cc1ccc(C(=O)N2CCN(c3cccc(Cl)c3)CC2)cc1C", "cytotoxicity": "27.4%"}, {"compound": "COc1ccc(CCNS(=O)(=O)c2ccc3c(c2)OCCO3)cc1OC", "cytotoxicity": "-28.8%"}, {"compound": "CC1CCCC(C)N1C(=O)Cn1c(SCC(=O)Nc2ccc3c(c2)OCO3)nc2ccccc21", "note": "(stereo not given)", "cytotoxicity": "8.4%"}, {"compound": "COCCSc1nnc(-c2cccc(C#N)c2)n1C", "cytotoxicity": "-2.9%"}, {"compound": "COC(=O)c1ccsc1NC(=O)CN1C(=O)CCC1=O", "cytotoxicity": "-1.3%"}, {"compound": "Cc1oc2cc(O)cc(C)c2c(=O)c1-c1cnn(-c2ccccc2)c1", "cytotoxicity": "61.3% (active)"}, {"compound": "COc1ccc(-n2nnnc2SCC(=O)c2cccc(OC)c2)cc1", "cytotoxicity": "25.7%"}, {"compound": "COc1ccccc1/C=c1\\sc2nc(-c3ccncc3)nn2c1=O", "cytotoxicity": "-13.5%"}, {"compound": "O=C(CCCN1CCOCC1)c1ccc2c(c1)OCCO2", "cytotoxicity": "-11.1%"}, {"compound": "COc1ccc(-c2cc(C(F)(F)F)nc(SCCC(=O)NCc3ccco3)n2)cc1", "cytotoxicity": "-8.8%"}, {"compound": "COc1ccc(C(C)(C)C)cc1NC(=O)Nc1ccc2c(c1)OCO2", "cytotoxicity": "50.7% (active)"}, {"compound": "O=S1(=O)C=C(SCCN2CCCCC2)c2ccccc21", "cytotoxicity": "6.2%"}, {"compound": "CC1(C)CC(=O)C2=C(C1)Nc1ccccc1NC2c1ccccn1", "note": "(stereo not given)", "cytotoxicity": "-20%"}, {"compound": "CCOc1ccccc1C1CC(=O)Nc2cc3c(cc21)OCCO3", "note": "(stereo not given)", "cytotoxicity": "48.6%"}, {"compound": "CN1CCCC(OC(=O)c2cc(Cl)ccc2Cl)C1", "note": "(stereo not given)", "cytotoxicity": "-23.9%"}, {"compound": "CCOC(=O)c1oc2ccc(Br)cc2c1CSc1nnc(C)s1", "cytotoxicity": "-7.5%"}, {"compound": "OCCN(CCO)c1ncnc2c1sc1nc(N3CCOCC3)c3c(c12)CCCC3", "cytotoxicity": "34.4%"}, {"compound": "O=S1(=O)C=C(Sc2nc3ccccc3s2)c2ccccc21", "cytotoxicity": "107% (active)"}]}]}
